MITF TRPM1 HTS – increases MITF-driven TRPM1 promoter luciferase signal | 0.75% of 300,000 active | SK-MEL-5 TRPM1-promoter luciferase, 24 h; % of positive control, neutral wells = 0 | activation, % at 12.5 µM;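 active = mean activation of at least 80% with every replicate also reaching 80%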;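 also: 0% = neutral control wells and 100% = parthenolide positive control wells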
LGR2 antag – Drosophila LGR2 receptor signaling inhibition. HEK293 LGR2, CRE-luciferase, bursicon-stimulated, 4 h. inhibition, % at 9.99 µM. 0.35% of 380,000 active;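 active = drop in luminescence signal, shown as inhibition above about 50% in the replicate tests, limit read from the data, passing the limit was not always enough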;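 also: agonist challenge used bursicon conditioned medium at about half maximal strength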
TROY signal inh – TROY signaling inhibition. Q293 LMP1-TROYcd NF-kB luciferase reporter, 4 h. inhibition, % at 10 µM. 0.98% of 360,000 active;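 active = compounds whose plate-normalised and pattern-corrected inhibition of the luciferase reporter signal at the single screening dose is 50% or more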
MITF TRPM1 inh – inhibitors of MITF-driven TRPM1 promoter in melanoma cells; 0.83% of 330,000 active; AID 488899; inhibition, % at 12.5 µM; SK-MEL-5 TRPM1 promoter luciferase, 24 h;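 active = mean inhibition across replicates of 60% or more, whatever share of single replicates reaches that level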
EBV LMP1 NFkB – inhibitors of Epstein-Barr LMP1-induced NF-kappaB reporter | LMP1-induced NF-kappaB luciferase reporter cells, luminescence | inhibition, % at 12.5 µM | 0.69% of 350,000 active | AID 504558; in the data active = inhibition above about 41%;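 also: 0% = neutral control wells and 100% = reference inhibitor control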
TWEAK-Fn14 inh – blocks TWEAK-Fn14 interaction in a reporter cell assay; TWEAK-stimulated Fn14 reporter cells, luciferase luminescence, 8 h; inhibition, % at 10 µM; 2% of 360,000 active; AID 1159606; in the data active = inhibition above about 50%
Starred values were filed as active, the others as inactive. Sampled rows, rich in hits. Any-hit rate of the full collection: about 3%.

COc1ccc(NC(=O)N(C)C[C@H]2Oc3ccc(NC(=O)Nc4ccc(C(F)(F)F)cc4)cc3CC(=O)N([C@@H](C)CO)C[C@@H]2C)cc1 was read as LGR2 antag 4.
Cc1cc(C(=O)COC(=O)c2ccc(O)cc2)c(C)n1-c1ccccc1F was read as MITF TRPM1 HTS 10, LGR2 antag -7, TROY signal inh 84*, MITF TRPM1 inh -11, EBV LMP1 NFkB -6 and TWEAK-Fn14 inh 75*.
Screening CCCn1ncc2c(Nc3ccc(C)c(C)c3)ncnc21 returned MITF TRPM1 HTS 98*, LGR2 antag -54, TROY signal inh -54, MITF TRPM1 inh -98, EBV LMP1 NFkB -19 and TWEAK-Fn14 inh 20.
For N#C[C@@H]1[C@H](c2ccccc2-c2cccc(F)c2)[C@H](CO)N1C(=O)NC1CCCC1 the results were LGR2 antag 6.
For CS(=O)(=O)Nc1ccc2c(c1)[C@@H]1C[C@H](CC(=O)NCc3ccc(Cl)cc3)O[C@H](CO)[C@@H]1O2 the results were LGR2 antag 9.
`Cc1cccc(-c2nnc(NC(=O)c3ccc(Cl)cc3)o2)c1` gave MITF TRPM1 HTS -4, TROY signal inh -19, MITF TRPM1 inh 0, EBV LMP1 NFkB 20 and TWEAK-Fn14 inh 62*.
Cc1oc(-c2ccc(Cl)cc2)nc1CS(=O)CC(=O)NCc1ccccc1 (centres undefined) was read as MITF TRPM1 HTS -3, LGR2 antag -6, TROY signal inh 8, MITF TRPM1 inh 6, EBV LMP1 NFkB 8 and TWEAK-Fn14 inh 9.
COc1ccc(OC(=O)Nc2ccccc2)cc1 was read as MITF TRPM1 HTS inconclusive, LGR2 antag -56, TROY signal inh -65, MITF TRPM1 inh -85, EBV LMP1 NFkB -22 and TWEAK-Fn14 inh -3.
For COc1ccc2cc(-c3ccsc3)ncc2c1 the results were MITF TRPM1 HTS -59, LGR2 antag -68, TROY signal inh -55, MITF TRPM1 inh 62*, EBV LMP1 NFkB -17 and TWEAK-Fn14 inh 12.
COCCNc1nc(NCc2ccccc2F)c2sccc2n1 was read as LGR2 antag 0, TROY signal inh 19 and TWEAK-Fn14 inh -19.
For CCCOc1ccccc1C1CC(=O)Nc2cc3c(cc21)OCCO3 (centres undefined) the results were TROY signal inh 48, MITF TRPM1 inh 37, EBV LMP1 NFkB 4 and TWEAK-Fn14 inh 55*.
For O=C(O)CCCCCN1C(=O)/C(=C/c2cn(-c3ccccc3)nc2-c2cccs2)SC1=S the results were MITF TRPM1 HTS 6, LGR2 antag 25, TROY signal inh 35, MITF TRPM1 inh -3, EBV LMP1 NFkB -4 and TWEAK-Fn14 inh 27.
CCC(CC)COC(=O)C1=C(C)NC(=O)NC1c1cc(OC)ccc1OC (centres undefined) was read as MITF TRPM1 HTS 1, LGR2 antag 4, TROY signal inh -26, MITF TRPM1 inh 3, EBV LMP1 NFkB 3 and TWEAK-Fn14 inh 104*.
Screening COc1ccc2c3c(n(C)c2c1)[C@H](CO)N(C(=O)C1CC1)CC31CCN(C(=O)C2CCOCC2)CC1 returned LGR2 antag 4.
For Cc1ccc(/C=C2\SC(=S)N(CCCC(=O)Nc3cc(C)on3)C2=O)cc1 the results were MITF TRPM1 HTS -2, LGR2 antag 14, TROY signal inh 24, MITF TRPM1 inh 5, EBV LMP1 NFkB 17 and TWEAK-Fn14 inh 73*.
Screening Cc1nn(-c2ccccc2)c(C)c1C(=O)OCC(=O)Nc1ccccc1F returned MITF TRPM1 HTS 100*, LGR2 antag -93, TROY signal inh -35, MITF TRPM1 inh -95, EBV LMP1 NFkB -14 and TWEAK-Fn14 inh -21.
Screening Cc1ccc2nc(NC(=O)c3cccs3)sc2c1 returned MITF TRPM1 HTS -7, TROY signal inh 23, MITF TRPM1 inh 7, EBV LMP1 NFkB 4 and TWEAK-Fn14 inh 78*.
O=C(CSc1ncnc2scc(-c3ccc(Cl)cc3)c12)NCc1ccc2c(c1)OCO2 was read as MITF TRPM1 HTS -1, TROY signal inh -2, MITF TRPM1 inh 3, EBV LMP1 NFkB -8 and TWEAK-Fn14 inh 86*.
Screening CC(C)=CCc1cc([C@@H]2CC(=O)c3ccc(O)c(CC=C(C)C)c3O2)ccc1O returned MITF TRPM1 HTS -4, LGR2 antag 27, TROY signal inh 43, MITF TRPM1 inh 7, EBV LMP1 NFkB -1 and TWEAK-Fn14 inh 58*.
For O=C(C[C@H]1C[C@H]2c3cc(NC(=O)Nc4ccccc4F)ccc3O[C@H]2[C@@H](CO)O1)NCc1cc(F)ccc1F the results were LGR2 antag 8.
`CN(C)CCCNC(=O)C[C@H]1C[C@H](C(=O)N2CCCCC2)[C@@]2(CCc3ccccc3)c3[nH]c4cc(-c5ccco5)ccc4c3CCN2C1=O` gave MITF TRPM1 HTS -92, LGR2 antag 8, TROY signal inh 9, MITF TRPM1 inh 92*, EBV LMP1 NFkB -13 and TWEAK-Fn14 inh -21.
Screening CCN(CC)CCNc1cc(C)c(C#N)c2nc3ccccc3n12 returned LGR2 antag 6, TROY signal inh -7, MITF TRPM1 inh 15, EBV LMP1 NFkB -3 and TWEAK-Fn14 inh -31.
`O=C(Cn1ncc2c1-c1ccccc1OC2)N1CCc2ccccc21` gave MITF TRPM1 HTS -6, LGR2 antag 23, TROY signal inh 1, MITF TRPM1 inh 0, EBV LMP1 NFkB 3 and TWEAK-Fn14 inh -3.
Screening Cc1cccc(S(=O)(=O)N2CC[C@@H]3[C@H]2c2cc(C#Cc4cccc(F)c4)ccc2N[C@@H]3CO)c1 returned LGR2 antag 0.
For COc1ccc(NC(=O)/C=C/c2ccc(Br)o2)cn1 the results were MITF TRPM1 HTS 46, LGR2 antag -36, TROY signal inh -20, MITF TRPM1 inh -43, EBV LMP1 NFkB -11 and TWEAK-Fn14 inh -8.
`Cc1ccc(C(=O)n2nc(-c3cccnc3)nc2N)cc1` gave MITF TRPM1 HTS -2, LGR2 antag -15, TROY signal inh 64*, MITF TRPM1 inh 3, EBV LMP1 NFkB 6 and TWEAK-Fn14 inh 22.
For CC1CCC/C(=C(\C#N)c2nc(-c3cc4ccccc4oc3=O)cs2)C1 (centres undefined) the results were MITF TRPM1 HTS 30, LGR2 antag -51, TROY signal inh 66*, MITF TRPM1 inh -35, EBV LMP1 NFkB -26 and TWEAK-Fn14 inh 64*.
For CNc1ccc2ncc(-c3ccc(OC)c(OC)c3)n2n1 the results were LGR2 antag -8, TROY signal inh 57* and TWEAK-Fn14 inh 83*.
For CCSc1nc(COC(=O)NC)c(COC(=O)NC)n1C the results were MITF TRPM1 HTS 6, TROY signal inh 20, MITF TRPM1 inh -2, EBV LMP1 NFkB 4 and TWEAK-Fn14 inh -7.
`O=C(CN(Cc1cccs1)C(=O)CNS(=O)(=O)c1ccccc1)NCc1ccco1` gave MITF TRPM1 HTS -9, TROY signal inh 7, MITF TRPM1 inh 10, EBV LMP1 NFkB 90* and TWEAK-Fn14 inh -3.

High-throughput results from PubChem.
